40 compounds from PubChem BioAssay can be followed below.

Unmarked numbers belong to inactive results. Activity calls are given as the source filed them. Rule as the data show it, unless noted: active = inhibition above about 33%; inactive = the rest.

In one experiment the target is Steroidogenic factor 1 (Homo sapiens) (UniProt Q13285). Nature of the experiment: inverse agonism at SF1 nuclear receptor – cell-based, luminescence, high throughput, counter-screen for LRH-1 inverse agonist project (AID 651614; in the data active = inhibition above about 44%;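 also: cells cotransfected with StAR promoter reporter and SF1 expression vector; 0% = vehicle on cells with receptor and 100% = vehicle on cells lacking receptor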). The conditions noted are these: cell-based SF1 luciferase reporter, at 3.6 µM, hits give high values. (In general: A counterscreen serves to expose hits that act by an unwanted route or on another target.)
Steroidogenic factor 1 (Homo sapiens), sequence (Q13285 whole entry, looked up): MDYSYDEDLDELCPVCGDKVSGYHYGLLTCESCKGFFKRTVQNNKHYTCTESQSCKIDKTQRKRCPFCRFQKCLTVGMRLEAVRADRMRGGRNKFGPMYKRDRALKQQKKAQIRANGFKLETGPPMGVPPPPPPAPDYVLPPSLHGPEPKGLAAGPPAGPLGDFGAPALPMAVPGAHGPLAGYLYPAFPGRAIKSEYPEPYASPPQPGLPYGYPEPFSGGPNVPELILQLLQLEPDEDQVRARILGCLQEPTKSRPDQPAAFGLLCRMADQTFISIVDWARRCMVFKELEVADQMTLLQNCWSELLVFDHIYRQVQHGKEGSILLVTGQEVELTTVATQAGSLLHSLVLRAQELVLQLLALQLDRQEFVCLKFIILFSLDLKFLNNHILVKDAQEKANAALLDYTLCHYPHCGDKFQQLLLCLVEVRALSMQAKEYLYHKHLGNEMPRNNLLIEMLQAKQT
In general, inhibition refers to the drop in the measured response relative to a control, in per cent. In the case of `CC1CCCC(C)N1C(=O)COC(=O)CCC1CCCC1` (stereo not given), the inhibition was 52.9% (active).

As to `COC(=O)c1ccc(NC(=O)CSc2nncn2-c2cccnc2)cc1`, the inhibition was 34.3%.

Turning to `CC1CC(C)CN(c2cc(N(C)CCO)c([N+](=O)[O-])c3nonc23)C1` (stereo not given), the inhibition is 63.6% (active).

With `CCCC(=O)Nc1sc2c(c1C(=O)Nc1ccccn1)CCCC2`, the inhibition is 53.8% (active).

On to `O=C(CSc1nnc(CNC(=O)c2ccccc2F)o1)Nc1ccc2c(c1)OCCO2`, for which the inhibition was 51.6% (active).

Consider `CC(=O)N1CCc2c(sc(NC(=O)CCS(=O)(=O)c3ccc(C)cc3)c2C#N)C1`, for which the inhibition was 43.6% (active).

As for `O=C(COc1cccc2c1CCNC2=O)Nc1cccc(C(F)(F)F)c1`, the inhibition is 29.9%.

For the compound `Cc1ccc(NC(=O)[C@H](Cc2c[nH]c3ccccc23)NC(=O)[C@@H]2Cc3ccccc3CN2)c(C)c1`, the inhibition was 71.4% (active).

Consider `COc1ccccc1NC(=O)CN1CCN(CC(=O)Nc2ccc(S(N)(=O)=O)cc2)CC1`, for which the inhibition was 47.7% (active).

Turning to `COc1cc(NC(=O)CCl)ccc(=O)c1`, the inhibition is 68.2% (active).

Regarding `Cc1cc2ccccn2c1C(=O)c1ccc([N+](=O)[O-])o1`, the inhibition is 62.2% (active).

For `Cc1cc2ncn(/N=C/c3ccc([N+](=O)[O-])s3)c2cc1C`, the inhibition is 58.6% (active).

`Cc1cc(-c2nnc(SCC(=O)Nc3cccc(C)c3C)n2N)n[nH]1`: the inhibition was 48.2% (active).

Take `CCCc1cc(=O)n2nc(N3CCC(C(=O)N4CCN(c5ccc(OC)cc5)CC4)CC3)sc2n1`: the inhibition is 55.1% (active).

Take `CCOc1ccccc1C(=O)Nc1cc2c(cc1N1CCCC1)n(CC)c(=O)n2CC`: the inhibition is 53.5% (active).

In the case of `CCOCC(=O)Nc1ccc(S(=O)(=O)NCCc2ccccc2)cc1`, the inhibition is 43.2% (active).

For `Cc1cccc(NC(=O)CSc2nc3[nH]ncc3c(=O)[nH]2)c1C`, the inhibition was 52.2% (active).

For `COCc1cccc(-c2csc(C(C)(O)c3cccc(OC)c3)n2)c1` (stereo not given), the inhibition is 29.1%.

As for `Nn1c(SCC(=O)Nc2c(F)cc(F)cc2Br)nnc1C1CCCCC1`, the inhibition was 27.5%.

As for `COc1ccc(-c2ccc(C(=O)NCc3ccncc3)c3occc23)c(C)c1`, the inhibition was 70.1% (active).

Turning to `CN(C)C(=O)Cn1c(SCC(=O)Nc2ccc3c(c2)OCO3)nc2ccccc21`, the inhibition is 28.2%.

Turning to `COc1ccc(NC(=O)CSc2nnc(Cc3ccccc3)c(=O)n2N)c(OC)c1`, the inhibition was 54.2% (active).

As for `C=CCNC(=S)N/N=C(\C)c1ccccn1`, the inhibition is 88.6% (active).

On to `CS(=O)(=O)c1ccc(Cl)c(NC(=O)Nc2ccccc2)c1`, for which the inhibition was 17.5%.

For `COC(=O)c1ccc(NC(=O)CSc2nnc(C)n2CC2CCCO2)cc1` (stereo not given), the inhibition was 40.7%.

In the case of `O=C(Nc1c(Cl)ccc2nsnc12)c1ccc([N+](=O)[O-])o1`, the inhibition is 64.9% (active).

Turning to `Cc1ccc2[nH]c(C)c(/C=C/c3cc[n+](C)cc3)c2c1`, the inhibition was 67.3% (active).

As for `O=C(N/N=C/c1c[nH]c2ccccc12)c1[nH]c2ccc(Br)cc2c1-c1ccccc1`, the inhibition was 57% (active).

On to `CC(C)(C)c1ccc(C(=O)Nc2ccc(C(=O)NCc3cccnc3)cc2)cc1`, for which the inhibition is 93.2% (active).

Regarding `COc1ccc(N2CCN(C(=O)CSc3nc4ccccc4c(=O)[nH]3)CC2)cc1`, the inhibition is 27.8%.

`COc1cc(C(=O)Nc2ccccc2N2CCN(S(C)(=O)=O)CC2)cc(OC)c1OC`: the inhibition is 34%.

With `COc1cc(-c2cc(C(=O)Nc3ccncc3)c3ccccc3n2)cc(OC)c1OC`, the inhibition was 40.5%.

Regarding `CCOc1ccc(NC(=O)CSc2nc3[nH]ncc3c(=O)[nH]2)cc1`, the inhibition was 43.5% (active).

Turning to `Cc1ccc(CN2CCC[C@]3(N[C@H](c4ccc(C(F)(F)F)cc4)[C@@H]4C(=O)N(Cc5ccccc5)C(=O)[C@@H]43)C2=O)cc1`, the inhibition was 28.4%.

For the compound `CNC(=S)N/N=C/c1cn(Cc2ccc(C)cc2)c2ccccc12`, the inhibition is 46.8% (active).

With `O=C1CCCN2N=C(SCC(=O)Nc3ccc(Br)cc3)SC2=N1`, the inhibition was 48.8% (active).

Regarding `O=C(c1cccc(Cl)c1)N1CCCC(c2ccc(Cl)cc2)=N1`, the inhibition was 57.3% (active).

Turning to `O=C(Nc1ccc2oc(-c3cccnc3)nc2c1)c1ccc([N+](=O)[O-])o1`, the inhibition is 62.5% (active).

Regarding `CCC(=O)N1CCN(c2ccc(NC(=O)c3ccc([N+](=O)[O-])o3)cc2Cl)CC1`, the inhibition is 58.2% (active).

Turning to `Cc1c(C(C)C)c(=O)n(-c2ccc(S(=O)(=O)NC3CCCCC3)cc2)n1C`, the inhibition is 62.1% (active).

Test system in another experiment: not listed separately
Briefly: compounds suppressing VP16-driven luciferase signal – cell-based, luminescence, high throughput, counter-screen for LRH-1 inverse agonist project (AID 651615). The conditions noted are these: Gal4-VP16 luciferase reporter cells, at 3.6 µM, hits give high values.
On to `CC1CCCC(C)N1C(=O)COC(=O)CCC1CCCC1` (stereo not given), for which the inhibition was 2.94%.

As to `COC(=O)c1ccc(NC(=O)CSc2nncn2-c2cccnc2)cc1`, the inhibition was 0.63%.

Take `CC1CC(C)CN(c2cc(N(C)CCO)c([N+](=O)[O-])c3nonc23)C1` (stereo not given): the inhibition was -3.82%.

For `CCCC(=O)Nc1sc2c(c1C(=O)Nc1ccccn1)CCCC2`, the inhibition was 5.28%.

`O=C(CSc1nnc(CNC(=O)c2ccccc2F)o1)Nc1ccc2c(c1)OCCO2`: the inhibition is -7.98%.

As for `CC(=O)N1CCc2c(sc(NC(=O)CCS(=O)(=O)c3ccc(C)cc3)c2C#N)C1`, the inhibition is -1.4%.

For `O=C(COc1cccc2c1CCNC2=O)Nc1cccc(C(F)(F)F)c1`, the inhibition was -20.7%.

Regarding `Cc1ccc(NC(=O)[C@H](Cc2c[nH]c3ccccc23)NC(=O)[C@@H]2Cc3ccccc3CN2)c(C)c1`, the inhibition was 77.5% (active).

Consider `COc1ccccc1NC(=O)CN1CCN(CC(=O)Nc2ccc(S(N)(=O)=O)cc2)CC1`, for which the inhibition was -15.6%.

As for `COc1cc(NC(=O)CCl)ccc(=O)c1`, the inhibition is -57%.

For the compound `Cc1cc2ccccn2c1C(=O)c1ccc([N+](=O)[O-])o1`, the inhibition was -0.71%.

For the compound `Cc1cc2ncn(/N=C/c3ccc([N+](=O)[O-])s3)c2cc1C`, the inhibition was -1.24%.

Consider `Cc1cc(-c2nnc(SCC(=O)Nc3cccc(C)c3C)n2N)n[nH]1`, for which the inhibition is -4.91%.

As to `CCCc1cc(=O)n2nc(N3CCC(C(=O)N4CCN(c5ccc(OC)cc5)CC4)CC3)sc2n1`, the inhibition was 49.8% (active).

Regarding `CCOc1ccccc1C(=O)Nc1cc2c(cc1N1CCCC1)n(CC)c(=O)n2CC`, the inhibition was 49.6% (active).

In the case of `CCOCC(=O)Nc1ccc(S(=O)(=O)NCCc2ccccc2)cc1`, the inhibition was 11.4%.

For the compound `Cc1cccc(NC(=O)CSc2nc3[nH]ncc3c(=O)[nH]2)c1C`, the inhibition is -4.74%.

For the compound `COCc1cccc(-c2csc(C(C)(O)c3cccc(OC)c3)n2)c1` (stereo not given), the inhibition was 11.7%.

As for `Nn1c(SCC(=O)Nc2c(F)cc(F)cc2Br)nnc1C1CCCCC1`, the inhibition is -6%.

On to `COc1ccc(-c2ccc(C(=O)NCc3ccncc3)c3occc23)c(C)c1`, for which the inhibition was 46.4% (active).

In the case of `CN(C)C(=O)Cn1c(SCC(=O)Nc2ccc3c(c2)OCO3)nc2ccccc21`, the inhibition is -0.46%.

With `COc1ccc(NC(=O)CSc2nnc(Cc3ccccc3)c(=O)n2N)c(OC)c1`, the inhibition was 5.51%.

Consider `C=CCNC(=S)N/N=C(\C)c1ccccn1`, for which the inhibition is 54.8% (active).

As to `CS(=O)(=O)c1ccc(Cl)c(NC(=O)Nc2ccccc2)c1`, the inhibition is -2.94%.

Consider `COC(=O)c1ccc(NC(=O)CSc2nnc(C)n2CC2CCCO2)cc1` (stereo not given), for which the inhibition is -3.65%.

Consider `O=C(Nc1c(Cl)ccc2nsnc12)c1ccc([N+](=O)[O-])o1`, for which the inhibition is -11.9%.

In the case of `Cc1ccc2[nH]c(C)c(/C=C/c3cc[n+](C)cc3)c2c1`, the inhibition was 67.8% (active).

As to `O=C(N/N=C/c1c[nH]c2ccccc12)c1[nH]c2ccc(Br)cc2c1-c1ccccc1`, the inhibition is 33.6% (active).

For `CC(C)(C)c1ccc(C(=O)Nc2ccc(C(=O)NCc3cccnc3)cc2)cc1`, the inhibition was 61% (active).

Consider `COc1ccc(N2CCN(C(=O)CSc3nc4ccccc4c(=O)[nH]3)CC2)cc1`, for which the inhibition was -12.9%.

`COc1cc(C(=O)Nc2ccccc2N2CCN(S(C)(=O)=O)CC2)cc(OC)c1OC`: the inhibition was -2.73%.

In the case of `COc1cc(-c2cc(C(=O)Nc3ccncc3)c3ccccc3n2)cc(OC)c1OC`, the inhibition is -10.9%.

In the case of `CCOc1ccc(NC(=O)CSc2nc3[nH]ncc3c(=O)[nH]2)cc1`, the inhibition was -6.78%.

As to `Cc1ccc(CN2CCC[C@]3(N[C@H](c4ccc(C(F)(F)F)cc4)[C@@H]4C(=O)N(Cc5ccccc5)C(=O)[C@@H]43)C2=O)cc1`, the inhibition is 22%.

Consider `CNC(=S)N/N=C/c1cn(Cc2ccc(C)cc2)c2ccccc12`, for which the inhibition was 1.56%.

For `O=C1CCCN2N=C(SCC(=O)Nc3ccc(Br)cc3)SC2=N1`, the inhibition is -7.91%.

On to `O=C(c1cccc(Cl)c1)N1CCCC(c2ccc(Cl)cc2)=N1`, for which the inhibition is 3.04%.

With `O=C(Nc1ccc2oc(-c3cccnc3)nc2c1)c1ccc([N+](=O)[O-])o1`, the inhibition was -5.53%.

Turning to `CCC(=O)N1CCN(c2ccc(NC(=O)c3ccc([N+](=O)[O-])o3)cc2Cl)CC1`, the inhibition is -21.9%.

With `Cc1c(C(C)C)c(=O)n(-c2ccc(S(=O)(=O)NC3CCCCC3)cc2)n1C`, the inhibition was 47.9% (active).
